According to PubChem BioAssay (NCI):
About 83,000 compounds went through this panel and 20% of them were active in at least one assay; those are over-represented in the sample as a whole.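 Compound tested at a single concentration for 48 hours in 96-well plates; a percent growth value below 10 was scored as active.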 Calls of active or inactive are those of the source.

tested on: COLO 205 colon; assay: NCI-60 one-dose screen, 48 h (100 = growth as untreated, 0 = no growth, -100 = all killed); details: 10 µM unless noted
Procedure: Cells are grown in 96 well plates and exposed to the test compound for 48 hours. Compounds are tested at a single concentration, which is 10^-5 M for most compounds. The reported endpoint is percent growth (GI% or GIPRCNT), where numbers from 0 - 100% represent growth inhibition, and numbers from -100% - 0 represent cell death. For example, a value of 40 represents 60% growth inhibition. A value of 0 means no net growth occurred over the course of the experiment. A value of -40 indicates 40% of cells at the beginning of the experiment died by the end of the experiment. A value of -100 means all cells are dead at the end of the experiment.
NCI-60 Human Tumor Cell Lines Screen was performed using the standard one-dose NCI protocol, which is described in more detail at https://dtp.cancer.gov/discovery_development/nci-60/default.htm.
Compounds with GIPRCNT values below 10 were considered active. Activity score was based on GIPRCNT using the following formula: […]
Score is 0 for GIPRCNT values of 100 or above, 50 for GIPRCNT values of 0, and 100 for GIPRCNT values of -100.

Structure (SMILES) | growth
COc1ccc(/C=C2\N=C(c3cccnc3)N(c3ccccc3)NC2=O)cc1 | 113% (inactive)
COC(=O)c1cc(Cl)cc([N+](=O)[O-])c1O | 115% (inactive)
CC(=O)Nc1ccc(Cl)cc1Cl | 130% (inactive)
CC(=O)c1cccc(Nc2ncnc3ccc(NC(=O)c4ccco4)cc23)c1 | 98.5% (inactive)
C/C=C(\C)C(C(=O)NC1CCCCC1)N(C(=O)C1CCc2cc(F)ccc2O1)c1ccc([N+](=O)[O-])cc1 (stereo not given) | 98.7% (inactive)
CN(C)c1ccc(/C=N/Nc2nnc3n2N=C(c2ccc(Cl)cc2)CS3)cc1 | 105% (inactive)
Cc1ccc(-c2nc3ccccc3c(=O)n2/N=C/c2cccc3ccccc23)cc1 | 73.8% (inactive)
CCCOC(=O)C1c2cc3c(cc2CC(C)C1C(=O)OCCC)OCO3 (stereo not given) | 121% (inactive)
COC(=O)/C=C/c1cc(OC(C)=O)c2c(c1)[C@@H](C(=O)OC)[C@H](c1ccc(OC(C)=O)c(OC(C)=O)c1)O2 | 47.1% (inactive)
COc1ccc(/C(=C\c2ccc3c(c2)OCO3)C(=O)Nc2nc3ccccc3s2)cc1 | 110% (inactive)
Cc1cc(C)c2c(n1)sc1c(Nc3ccc(OCc4ccccc4)cc3)ncnc12 | 111% (inactive)
N#Cc1nc(-c2cccc(Br)c2)cc(-c2ccc(Nc3nc(N4CCCCC4)nc(N4CCCCC4)n3)cc2)c1N | -57.7% (active)
COc1ccc(C2CC(c3cccc(Nc4ccnc5cc(Cl)ccc45)c3)=NN2c2ccccc2)cc1 (stereo not given) | 80.4% (inactive)
Cc1cc(NC(=O)c2ccc(N)cc2)ccc1N=Nc1ccc2cc(S(=O)(=O)O)cc(S(=O)(=O)O)c2c1 | 109% (inactive)
CCCC(CCC)NCC(O)c1cc(-c2ccc(C(F)(F)F)cc2)nc(C(F)(F)F)c1 (stereo not given) | -83.5% (active)
Cc1ccc(NC(=O)c2[nH]c(SCCN(C)C)nc2-c2ccc(F)cc2)cc1Nc1ccc2ncn(C)c(=O)c2c1 | 14.5% (inactive)
O=C1/C(=C\c2cccn2Cc2ccc(Cl)cc2)c2ccccc2N1c1c(Cl)cccc1Cl | 93.6% (inactive)
COc1ccc2c(c1)CCCC21C(=O)Nc2ccccc21 (stereo not given) | 108% (inactive)
O=C1C=CC(=O)N1CO | 149% (inactive)
Cn1nc(C(F)(F)F)cc1-c1cc(Cl)c(OCc2ccc(Cl)cc2)c(-c2ccc(Cl)c(C(F)(F)F)c2)c1O | -78.6% (active)

Structure (SMILES) | growth
CN1CCN(Cc2ccc(NC(=O)c3cncc(C#Cc4ncc5ccccn45)c3)cc2C(F)(F)F)CC1 | -26.5% (active)
CCN(CC)C(Cl)=Nc1ccc(Cl)cc1 | 103% (inactive)
COc1ccc(NC(=O)/C=C/c2ccc(NC(=O)N3CCCC3)cc2)cn1 | 112% (inactive)
Fc1cc(-c2nnc3sc(-c4ccc(Cl)cc4)nn23)c(Cl)cc1Cl | 106% (inactive)
COc1ccc(/C=C(/C(=O)N2CCN(c3ccccc3)CC2)c2cc(OC)c(OC)c(OC)c2)cc1N | -21.2% (active)
Cc1cc2nc3c(=O)[nH]c(=O)nc-3n(CC=O)c2cc1C | 128% (inactive)
ClCc1cccc(CSc2ncnc3c2ncn3Cc2cccc(CCl)c2)c1 | 26.3% (inactive)
CCCCn1cnc(-c2cc(-c3ccccc3)cc(C(F)(F)F)c2)n1 | 104% (inactive)
C#CC[C@@H]1C[C@]2(C)[C@H]3CC=C4[C@H]5[C@@H](C)[C@H](C)CC[C@]5(C(=O)NCCCN5CCN(CCCN)CC5)CC[C@@]4(C)[C@]3(C)CC[C@H]2C(C)(C)[C@H]1OC(C)=O | -69.9% (active)
Cc1ccccc1CNc1ncnc2[nH]ncc12 | 92.2% (inactive)
CCOC(=O)C1=C(C)NC(SCc2nnc(-c3ccc(Cl)cc3)o2)=NC1c1ccc(Br)cc1 (stereo not given) | 77.6% (inactive)
C#CC[C@@H]1C[C@]2(C)[C@H]3CC[C@@H]4[C@H]5C(C(=C)C)CC[C@]5(C(=O)NCCCCN)CC[C@@]4(C)[C@]3(C)CC[C@H]2C(C)(C)[C@H]1OC(C)=O (stereo not given in full) | -71.6% (active)
CCOC(CN1CCN(CC(C)C(=O)c2ccccc2)CC1)c1ccccc1 (stereo not given) | 107% (inactive)
Cc1ccc(CSCc2ccc(C(=O)NC3CC3)o2)cc1 | 63.7% (inactive)
O=C1/C(=C\c2cccn2C(=O)c2ccccc2)c2ccccc2N1c1c(Cl)cccc1Cl | 98% (inactive)
SCc1ccc(CS)cc1 | 116% (inactive)
COc1ccc(/C=C(/C(=O)N2CCN(c3ccccc3)CC2)c2cc(OC)c(OC)c(OC)c2)cc1O | 35.7% (inactive)
Cc1cccc(C(=O)O)n1 | 114% (inactive)
C/C(=C\C(=N\N=C(N)N)c1ccc(Cl)cc1)c1ccc(Cl)cc1 | -90.2% (active)
COc1ccc([C@@H]2[C@@H](Cl)C(=O)N2c2cc(OC)c(OC)c(OC)c2)cc1C | -57% (active)
